# Only some compounds are listed: those with a hit (about 2.4% of all), similar ones and a draw of the others.
# D2 PAM-1: D2 dopamine receptor (human) potentiation. P14416. 340,000 compounds, 0.34% hits. HEK293 T-REx D2, calcium flux, EC20 dopamine potentiation. potentiation, % at 10 µM;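 active = potentiation over 3 SD above the plate norm, cut at about 30% in these data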; note: 0% is about no effect
# Target sequence (P14416 whole entry, looked up): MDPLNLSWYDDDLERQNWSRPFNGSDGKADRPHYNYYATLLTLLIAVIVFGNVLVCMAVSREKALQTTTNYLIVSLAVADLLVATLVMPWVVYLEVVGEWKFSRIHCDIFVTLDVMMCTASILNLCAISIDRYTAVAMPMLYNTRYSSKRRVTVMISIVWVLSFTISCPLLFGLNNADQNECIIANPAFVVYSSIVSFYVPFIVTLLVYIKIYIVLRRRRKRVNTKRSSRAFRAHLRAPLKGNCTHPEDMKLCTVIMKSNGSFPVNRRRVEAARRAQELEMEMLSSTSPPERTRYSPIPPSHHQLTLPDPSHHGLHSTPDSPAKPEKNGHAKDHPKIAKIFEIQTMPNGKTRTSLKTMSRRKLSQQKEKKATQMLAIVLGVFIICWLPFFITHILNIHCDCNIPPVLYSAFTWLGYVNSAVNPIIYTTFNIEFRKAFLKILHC
#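 Cells plated with tetracycline inducer and held overnight at 30 C; calcium dye loaded 30–90 min at room temperature; baseline taken, compound added and read 180 s; EC20 dopamine then added and read 180 s.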
# D2 PAM-2: human D2 receptor positive allosteric modulation; P14416; DiscoveRx D2 beta-arrestin cells, luminescence, 90 min; 100% = 57 uM dopamine signal; potentiation, % (test concentration not listed); 360,000 compounds, 0.23% hits; AID 624464; in the data active = potentiation above about 50%; inconclusive = mostly about 30% to 49%
#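 PathHunter D2 cells, attached overnight at 37 deg C, received compound in DMSO plus dopamine at EC20 (50 nM final) for 90 min at 37 deg C. Beta-arrestin recruitment was read as luminescence after 1 h with detection reagent at ambient temperature.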
# D2 ag-1: human D2 receptor agonism in beta-arrestin assay; 360,000 compounds, 0.084% hits; P14416; activation, % (test concentration not listed); DiscoveRx PathHunter D2 beta-arrestin, luminescence, 90 min; 100% = 57 uM dopamine signal; in the data active = activation above about 40%; inconclusive = between about 15% and that limit
#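 DiscoveRx PathHunter D2 beta-arrestin cells (2,100/well) attached overnight, then compound-stimulated 90 min at 37 C in HBSS/10 mM HEPES/0.1% Tween-20 buffer; beta-galactosidase complementation read by luminescence after 1 h at ambient temperature. Dopamine 57 uM final (EC100) as control.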
# D2 ag-2: activates the human D2 dopamine receptor; HEK293 T-REx D2 cells, calcium flux agonist mode; P14416; 340,000 compounds, 0.53% hits; activation, % at 2 µM; AID 485358;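 active = activation over 3 SD above normal in the single-dose calcium agonist read, cut at about 30% in these data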; note: 0% is about no effect
#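 HEK293 Trex D2 cells, tetracycline-induced, o/n 30 C 5% CO2; no-wash Ca dye, RT 30–90 min; 10-cycle baseline, 23 nl cpd added, kinetic Ca read 180 s; agonist hits = positive Ca response.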
# D2 antagonist: antagonizes the human D2 dopamine receptor. inhibition, % at 10 µM. P14416. 340,000 compounds, 2% hits. HEK293 TREx D2 cells, calcium flux, dopamine EC80. AID 485344; in the data active = inhibition above about 30%; inactive = below that, where a call was filed; note: 0% is about no effect
#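 HEK293 T-REx D2 cells, tet-induced, calcium dye no-wash. Cpd pintool add, 180 s kinetic, then EC80 DA, 180 s kinetic. Ca flux read.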
# * = called active by the depositor; u = inconclusive; x = not tested or not shown.
SMILES,D2 PAM-1,D2 PAM-2,D2 ag-1,D2 ag-2,D2 antagonist
O=C1CC(c2nc3ccccc3n2CCCOc2ccccc2)CN1c1ccc(F)cc1 (stereo unspecified),-8,x,x,0,x
COc1ccc2ncc3c(-c4ccc(C)c(C)c4)nn(CC(=O)Nc4ccccc4)c3c2c1,-5,x,x,-2,x
Cn1cc(C(=O)N2CCc3ccccc3C2)c(=O)c2cc(S(=O)(=O)N3CCCCC3)ccc21,-17,x,x,1,-11
Nc1cc(S(=O)(=O)N2CCCCC2)ccc1N1CCOCC1,-3,4,0,3,32*
CC(=O)C(Cc1ccccc1)NC(=O)CN1CCc2ccccc2C1 (stereo unspecified),-8,-15,-2,0,7
O=C(NCC(c1cccnc1)N1CCOCC1)c1cccs1 (stereo unspecified),-2,-1,0,1,34*
O=C(C1CCCN(Cc2ccc3c(c2)OCO3)C1)N1CCCC1 (stereo unspecified),1,-4,-1,0,-13
CCN(CC)c1ccc2cc(-c3nnc(-c4ccccc4)o3)c(=O)oc2c1,-7,-2,-1,116*,38*
COc1ccc(NC(=O)C2CSC3c4ccccc4C(=O)N23)cc1 (stereo unspecified),-3,-9,-1,-2,32*
FC(F)(F)c1ccc(Oc2ccccc2Cl)nc1,8,-1,-3,2,7
c1ccc2c(c1)OC(CCCN1CCCCC1)c1ccccc1S2 (stereo unspecified),-28,-31,-5,1,87*
Cc1nc2sc(C(c3ccco3)N3CCN(c4ccccc4)CC3)c(O)n2n1 (stereo unspecified),14,-4,-2,-1,-6
CCOc1ccccc1NC(=O)CN1C(=O)CC(c2ccco2)Sc2ccccc21 (stereo unspecified),0,x,x,0,x
Cn1c(N)c(C(=O)CSc2nnc(-c3ccccc3F)n2N)c(=O)n(C)c1=O,0,-5,0,0,34*
Cc1cccc(NS(=O)(=O)c2ccc(-c3ccc(=O)[nH]n3)o2)c1,x,-4,4,x,x
CCc1ccc(N=c2c([N+](=O)[O-])nn(-c3ccc4c(c3)OCCO4)n2O)cc1,2,u,11,-1,18
NC(=O)CC(NC(=O)Cc1ccc(Br)cc1)c1ccc(NC2CCN(Cc3ccccc3)CC2)c([N+](=O)[O-])c1 (stereo unspecified),-2,-44,-2,-1,-5
O=C1C(=O)c2cccnc2-c2ncccc21,x,u,56*,x,x
O=C(NCc1ccc(F)cc1)c1cc2sccc2n1Cc1ccc(F)cc1,31*,x,x,1,-5
COc1ccc(S(=O)(=O)NCc2cccnc2)cc1Br,4,60*,11,1,-5
CC1CCN(C(=O)c2ccc3c(c2)N(Cc2ccccc2F)C(=O)c2ccccc2S3(=O)=O)CC1,13,x,x,0,x
C/C(=N\Nc1ccc(Cl)c(C(=O)O)c1)c1ccc(N2CCOCC2)cc1,-1,7,-1,2,33*
Cc1ccccc1-c1nc(CN(Cc2c(C)nn(C)c2C)C2CC2)c(C)o1,-2,-10,-12,7,30*
CCOC(=O)C1CCCCN1C(=O)CCc1c(C)nc2cc(-c3ccccc3)nn2c1C (stereo unspecified),5,-2,3,0,33*
Cc1cnc(C(=O)OCC(=O)NC(C)CCc2ccccc2)cn1 (stereo unspecified),15,-1,3,0,34*
SMILES,D2 PAM-1,D2 PAM-2,D2 ag-1,D2 ag-2,D2 antagonist
CCn1cc2nc(SCC(=O)Nc3ccc(F)cc3F)n(Cc3ccccc3)c(=O)c2n1,9,-9,-4,0,32*
COc1ccc(NC(=O)Cn2ccn(-c3ccc(F)c(F)c3)c(=O)c2=O)cc1Cl,4,x,x,0,x
COc1ccc(CN2CCC(CO)(Cc3ccccc3)CC2)cc1Cn1cccn1,-18,-5,-6,-1,37*
CC(C)c1ccc(NC(=O)C2CC(=O)N=C(N)S2)cc1 (stereo unspecified),20,109*,u,0,-3
CC1CCC(C(C)C)C(OC(=O)C[n+]2cc(-c3ccc(Cl)cc3)n3c2CCCCC3)C1 (stereo unspecified),-5,-7,1,1,33*
O=C(O)c1ccccc1NS(=O)(=O)c1ccc2ccccc2c1,32*,13,-2,-2,2
COc1ccc(C(CNC(=O)COc2ccc(F)cc2Br)N2CCCC2)cc1 (stereo unspecified),42*,-21,-3,-1,1
CC1CCCN(CCCNC(=O)c2coc3nc4ccccc4nc23)C1 (stereo unspecified),-4,-31,-3,0,33*
COc1ccc(N2CCN(CCCNC(=O)C3CCCN(S(=O)(=O)c4c(C)n[nH]c4C)C3)CC2)cc1 (stereo unspecified),22,-8,-1,0,6
CN(C)c1ccc(N=Cc2cccn2C)cc1,31*,-20,6,0,-23
CCn1c(=O)c2sccc2n2c(CCC(=O)Nc3ccc(F)cc3)nnc12,x,x,x,-1,x
Cc1ncc([N+](=O)[O-])n1Cc1cccc2ccccc12,8,-4,-1,-2,9
COC(=O)c1ccc(NC(=O)C2CC(=O)OC2c2ccccc2)cc1 (stereo unspecified),-15,-6,-5,0,35*
Cc1ccc(CN2CCCNC2=O)cc1,x,-4,0,x,x
Cc1c(CC(=O)N2CCCCC2)c(=O)oc2cc3occ(C(C)(C)C)c3cc12,0,x,x,3,x
O=c1cc(CN2CCN(C/C=C/c3ccccc3)CC2)c2cc(O)ccc2o1,-22,-27,1,1,83*
CC1Cc2ccccc2N1C(=O)CN(C)CC(=O)Nc1ccc(F)cc1 (stereo unspecified),-3,-25,-5,0,43*
O=C(NCCc1ccccc1Cl)c1cc2ccccn2n1,-3,x,x,1,x
Cc1ccc(C2(C)NC(=O)N(CC(=O)Nc3ccc(S(=O)(=O)Nc4nccs4)cc3)C2=O)cc1 (stereo unspecified),31*,4,3,-1,-1
Cc1ccsc1C1NC(=O)c2ccccc2N1 (stereo unspecified),33*,-15,1,1,-9
Cc1nc2ccccc2n1CCc1nc2c3ccccc3nc(SCc3cccc(F)c3)n2n1,-6,x,x,0,x
Cc1sc2nc(C3CC3)nc(SCC(=O)N3CCCc4ccccc43)c2c1C,3,x,x,0,3
O=[N+]([O-])c1cccc(CN2CCN(c3cccc4[nH]ccc34)CC2)c1,-21,-27,-8,5,42*
Cn1c(=O)[nH]c(=O)c2c1nc(N1CCOCC1)n2CCN1CCOCC1,3,-3,-4,1,-6
CSc1ccccc1NC(=O)Nc1ccc(F)c(Cl)c1,-21,-15,1,1,43*

# Screens as filed in PubChem.
